Reference: ChEMBL document CHEMBL4513146, “CO-ADD screening of Karazin Kharkiv National University (Ukraine) compounds”
Measured potencies and affinities stand elsewhere.

Columns and labels:
Klebsiella pneumoniae = conditions: Concentration 32 ug.mL-1;; ASSAY_TEST Inhibition of Bacterial Growth; detection method Absorption (OD600); MEDIA CAMHB; plate type 384well; NBS; CORNING #3640; time 18 hr
Candida albicans = conditions: Concentration 32 ug.mL-1; ASSAY_TEST Inhibition of Fungal Growth; detection method Absorption (OD530)
Cryptococcus neoformans = conditions: Concentration 32 ug.mL-1; ASSAY_TEST Inhibition of Fungal Growth; detection method Resazurin; Absorption (OD600-OD570); plate type 384well; NBS; CORNING #3640

O=C(NCc1ccccc1)c1ccc2nn(CC(=O)N3CCN(c4ccccc4F)CC3)c(=O)n2c1
Inhibition (Klebsiella pneumoniae): 7.35% | Inhibition (Candida albicans): 4.65% | Inhibition (Cryptococcus neoformans): -15.87%

O=C(CSc1nc2ccccc2n2cnnc12)Nc1cc(C(F)(F)F)ccc1Cl
Inhibition (Klebsiella pneumoniae): 4.72% | Inhibition (Candida albicans): 15.89% | Inhibition (Cryptococcus neoformans): -19.78%

CCCCn1c(=O)c2sccc2n2c(=O)n(CC(=O)c3cccc(OC)c3)nc12
Inhibition (Klebsiella pneumoniae): 13.89% | Inhibition (Candida albicans): 1.56% | Inhibition (Cryptococcus neoformans): -15.97%

COc1cccc(NC(=O)Cn2nc3c(Oc4ccccc4)nccn3c2=O)c1
Inhibition (Klebsiella pneumoniae): -9.5% | Inhibition (Candida albicans): 1.78% | Inhibition (Cryptococcus neoformans): -2.51%

CCOC(=O)c1ccc(NC(=O)Cn2nc3c(N4CCOCC4)nccn3c2=O)cc1
Inhibition (Klebsiella pneumoniae): 11.56% | Inhibition (Candida albicans): 3.03% | Inhibition (Cryptococcus neoformans): -14.12%

CCOc1ccc(-n2ccn3c(SC(CC)C(=O)Nc4cc(F)ccc4F)nnc3c2=O)cc1 (stereo not given)
Inhibition (Klebsiella pneumoniae): 11.22% | Inhibition (Candida albicans): 0.62% | Inhibition (Cryptococcus neoformans): -9.91%

Cc1ccc(-c2cc3c4nnc(CCC(=O)N5CCC(Cc6ccccc6)CC5)n4ccn3n2)cc1C
Inhibition (Klebsiella pneumoniae): 14.91% | Inhibition (Candida albicans): 0.82% | Inhibition (Cryptococcus neoformans): -35.19%

O=C(Cn1nc2c(Oc3ccccc3)nccn2c1=O)Nc1ccc(Cl)cc1
Inhibition (Klebsiella pneumoniae): 8.01% | Inhibition (Candida albicans): -0.31% | Inhibition (Cryptococcus neoformans): -10.29%

Cc1ccc(-c2ccc3nn(CC(=O)Nc4cccc(Cl)c4)c(=O)n3n2)cc1C
Inhibition (Klebsiella pneumoniae): 4.06% | Inhibition (Candida albicans): 0.61% | Inhibition (Cryptococcus neoformans): -15.53%

O=C(Cn1nc2ccc(Sc3cccc(F)c3)nn2c1=O)Nc1ccc(Cl)cc1
Inhibition (Klebsiella pneumoniae): -0.35% | Inhibition (Candida albicans): 14.09% | Inhibition (Cryptococcus neoformans): -7.49%

COc1ccc(NC(=O)Cn2nc3cc(C)nc(Nc4ccc(F)cc4)n3c2=O)cc1F
Inhibition (Klebsiella pneumoniae): 11.33% | Inhibition (Candida albicans): 2.69% | Inhibition (Cryptococcus neoformans): -3.63%

Cc1ccc(NC(=O)CSc2nnc3n(CC4CCCO4)c(=O)c4sccc4n23)cc1F (stereo not given)
Inhibition (Klebsiella pneumoniae): 6.62% | Inhibition (Candida albicans): -2.27% | Inhibition (Cryptococcus neoformans): -15.18%

Cc1ccc(Oc2nccn3c(=O)n(CC(=O)Nc4ccc(Cl)cc4F)nc23)cc1
Inhibition (Klebsiella pneumoniae): 8.24% | Inhibition (Candida albicans): 4.29% | Inhibition (Cryptococcus neoformans): -15%

O=S(=O)(c1ccc2nncn2c1)N(Cc1ccccc1)c1ccc(F)c(F)c1
Inhibition (Klebsiella pneumoniae): 5.23% | Inhibition (Candida albicans): 3.55% | Inhibition (Cryptococcus neoformans): -6.45%

CCc1nnc2c(S(=O)(=O)N(Cc3cc(F)cc(F)c3)c3ccc(C)cc3)cccn12
Inhibition (Klebsiella pneumoniae): 20.07% | Inhibition (Candida albicans): 3.29% | Inhibition (Cryptococcus neoformans): -8.74%

Cc1cc(C)cc(N(Cc2ccccc2)S(=O)(=O)c2cccn3cnnc23)c1
Inhibition (Klebsiella pneumoniae): -6.91% | Inhibition (Candida albicans): 1.52% | Inhibition (Cryptococcus neoformans): -4.73%

COc1ccc(N2CCN(C(=O)Cn3nc4ccc(-c5ccccc5)nn4c3=O)CC2)cc1
Inhibition (Klebsiella pneumoniae): 3.53% | Inhibition (Candida albicans): -1.43% | Inhibition (Cryptococcus neoformans): -4.25%

CCCCOc1ccc(-c2cc3c4nnc(SCC(=O)Nc5cccc(C#N)c5)n4ccn3n2)cc1
Inhibition (Klebsiella pneumoniae): -0.44% | Inhibition (Candida albicans): 7.68% | Inhibition (Cryptococcus neoformans): -23.71%

Cc1cccc(N(Cc2ccc(F)cc2)S(=O)(=O)c2cccn3c(C)nnc23)c1
Inhibition (Klebsiella pneumoniae): 7.81% | Inhibition (Candida albicans): 3.26% | Inhibition (Cryptococcus neoformans): -8.62%

COc1ccc(NC(=O)CSc2nc3ccccc3n3c(C(C)C)nnc23)c(OC)c1
Inhibition (Klebsiella pneumoniae): 7.3% | Inhibition (Candida albicans): 2.71% | Inhibition (Cryptococcus neoformans): -21.27%

Cc1ccc(Cl)cc1NC(=O)CSc1nnc2n(CC3CCCO3)c(=O)c3sccc3n12 (stereo not given)
Inhibition (Klebsiella pneumoniae): 10.58% | Inhibition (Candida albicans): -1.49% | Inhibition (Cryptococcus neoformans): -15.54%

COc1ccc(CCn2c(=O)c3sccc3n3c(=O)n(Cc4ccc(F)cc4)nc23)cc1OC
Inhibition (Klebsiella pneumoniae): 6.56% | Inhibition (Candida albicans): 11.53% | Inhibition (Cryptococcus neoformans): -31.44%

O=C(Cn1nc2nc(Nc3ccc(F)cc3)ccn2c1=O)N1CCCC1
Inhibition (Klebsiella pneumoniae): 10.98% | Inhibition (Candida albicans): 0.53% | Inhibition (Cryptococcus neoformans): -8.71%

COC(=O)c1ccc(NC(=O)Cn2nc3c(Oc4cccc(OC)c4)nccn3c2=O)cc1
Inhibition (Klebsiella pneumoniae): 5.51% | Inhibition (Candida albicans): 12.96% | Inhibition (Cryptococcus neoformans): -6.09%

Cc1cc(C)cc(Nc2nc(C)cc3nn(CC(=O)Nc4ccccc4)c(=O)n23)c1
Inhibition (Klebsiella pneumoniae): 9.53% | Inhibition (Candida albicans): 4.6% | Inhibition (Cryptococcus neoformans): -8.58%

O=C(CSc1nnc2c3cc(-c4ccccc4)nn3ccn12)NCc1ccccc1Cl
Inhibition (Klebsiella pneumoniae): 7.7% | Inhibition (Candida albicans): 0.55% | Inhibition (Cryptococcus neoformans): -17.16%

Cc1ccccc1NC(=O)Cn1nc2c3cc(-c4ccc(Cl)cc4)nn3ccn2c1=O
Inhibition (Klebsiella pneumoniae): 14.64% | Inhibition (Candida albicans): 1.52% | Inhibition (Cryptococcus neoformans): -18.17%

Cc1cc(C)cc(Nc2nc(C)cc3nn(CC(=O)Nc4cc(F)ccc4F)c(=O)n23)c1
Inhibition (Klebsiella pneumoniae): 17.33% | Inhibition (Candida albicans): 4.37% | Inhibition (Cryptococcus neoformans): -7.31%

COc1ccc(NC(=O)c2ccc3nn(CC(=O)Nc4ccccc4C(F)(F)F)c(=O)n3c2)cc1
Inhibition (Klebsiella pneumoniae): 0.14% | Inhibition (Candida albicans): 5.37% | Inhibition (Cryptococcus neoformans): -8.24%

O=C(Cn1nc2c3cc(-c4ccc(Cl)cc4)nn3ccn2c1=O)NC1CCCC1
Inhibition (Klebsiella pneumoniae): 4.67% | Inhibition (Candida albicans): 2.49% | Inhibition (Cryptococcus neoformans): -18.35%

O=C(CSc1nnc2c(=O)n(-c3ccccc3)ccn12)Nc1cccc(Cl)c1
Inhibition (Klebsiella pneumoniae): 1.21% | Inhibition (Candida albicans): -0.19% | Inhibition (Cryptococcus neoformans): -20.21%

COc1cccc(-n2ccn3c(SCc4cccc(C(F)(F)F)c4)nnc3c2=O)c1
Inhibition (Klebsiella pneumoniae): -17.2% | Inhibition (Candida albicans): 12.49% | Inhibition (Cryptococcus neoformans): -6.54%

O=c1c2sccc2n2c(=S)[nH]nc2n1CC1CCCO1 (stereo not given)
Inhibition (Klebsiella pneumoniae): 6.97% | Inhibition (Candida albicans): -1.18% | Inhibition (Cryptococcus neoformans): -5.63%

COc1cccc(-n2ccn3c(SCC(=O)c4cc(C)c(C)cc4C)nnc3c2=O)c1
Inhibition (Klebsiella pneumoniae): 11.25% | Inhibition (Candida albicans): 2.17% | Inhibition (Cryptococcus neoformans): -10.44%

COc1ccc(CCn2c(=O)c3sccc3n3c(=O)n(CC(=O)c4ccccc4)nc23)cc1OC
Inhibition (Klebsiella pneumoniae): 16.06% | Inhibition (Candida albicans): 0.73% | Inhibition (Cryptococcus neoformans): -38.41%

CCc1nnc2c(S(=O)(=O)N(Cc3cccc(Cl)c3)c3ccccc3)cccn12
Inhibition (Klebsiella pneumoniae): -7.54% | Inhibition (Candida albicans): 2.13% | Inhibition (Cryptococcus neoformans): -7.64%

Cc1ccc(Cn2c(=O)c3ccc(C(=O)NC4CCCC4)cc3n3c(=O)n(CC#N)nc23)cc1
Inhibition (Klebsiella pneumoniae): 8.48% | Inhibition (Candida albicans): 2.86% | Inhibition (Cryptococcus neoformans): -4.65%

COc1ccc(N(Cc2cccc(Cl)c2)S(=O)(=O)c2ccc3nnc(C)n3c2)cc1
Inhibition (Klebsiella pneumoniae): 12.69% | Inhibition (Candida albicans): 5% | Inhibition (Cryptococcus neoformans): -5.62%

COc1cc(NC(=O)Cn2nc3ccc(C(=O)NCc4ccccc4)cn3c2=O)cc(OC)c1OC
Inhibition (Klebsiella pneumoniae): 1.38% | Inhibition (Candida albicans): 5.58% | Inhibition (Cryptococcus neoformans): -8.4%

COc1ccc(NC(=O)c2ccc3nn(CC(=O)Nc4ccc(C(F)(F)F)cc4)c(=O)n3c2)cc1
Inhibition (Klebsiella pneumoniae): -7.6% | Inhibition (Candida albicans): 4.22% | Inhibition (Cryptococcus neoformans): -2.75%

CCc1cccc(C)c1NC(=O)CSc1nnc2ccc(C(=O)Nc3cccc(F)c3)cn12
Inhibition (Klebsiella pneumoniae): 5.93% | Inhibition (Candida albicans): 1.09% | Inhibition (Cryptococcus neoformans): -4.75%

Cc1cc(C)cc(Nc2nc(C)cc3nn(CC(=O)Nc4cc(F)cc(F)c4)c(=O)n23)c1
Inhibition (Klebsiella pneumoniae): 13.54% | Inhibition (Candida albicans): 4.35% | Inhibition (Cryptococcus neoformans): -10.24%

CCc1ccc(N(Cc2ccccc2F)S(=O)(=O)c2cccn3c(C)nnc23)cc1
Inhibition (Klebsiella pneumoniae): 6.64% | Inhibition (Candida albicans): 0.88% | Inhibition (Cryptococcus neoformans): -9.4%

Cc1ccc(NC(=O)Cn2nc3cc(C)nc(Nc4ccc(F)cc4)n3c2=O)cc1
Inhibition (Klebsiella pneumoniae): 11.23% | Inhibition (Candida albicans): 3.22% | Inhibition (Cryptococcus neoformans): -24.95%

O=C(Cn1nc2c3sc(N4CCCC4)nc3ncn2c1=O)Nc1cccc(Br)c1
Inhibition (Klebsiella pneumoniae): 18.9% | Inhibition (Candida albicans): 3.98% | Inhibition (Cryptococcus neoformans): -10.95%

COc1ccc(NC(=O)Cn2nc3ccc(SCc4ccc(Cl)cc4)nn3c2=O)cc1OC
Inhibition (Klebsiella pneumoniae): -4.29% | Inhibition (Candida albicans): 32.62% | Inhibition (Cryptococcus neoformans): -6.53%

COc1ccc(NC(=O)c2ccc3nn(CC(=O)Nc4ccc(C(C)C)cc4)c(=O)n3c2)cc1
Inhibition (Klebsiella pneumoniae): 5.27% | Inhibition (Candida albicans): 10.58% | Inhibition (Cryptococcus neoformans): -13.36%

O=S(=O)(c1ccc2nncn2c1)N(Cc1ccccc1F)c1ccc(F)c(F)c1
Inhibition (Klebsiella pneumoniae): -0.52% | Inhibition (Candida albicans): 1.44% | Inhibition (Cryptococcus neoformans): -2.71%

CCc1ccccc1NC(=O)Cn1nc2cc(C)nc(Nc3ccc(F)c(C)c3)n2c1=O
Inhibition (Klebsiella pneumoniae): 11.82% | Inhibition (Candida albicans): 5.42% | Inhibition (Cryptococcus neoformans): -2.36%

COc1ccc(NC(=O)Cn2nc3c(SCc4ccc(Cl)cc4)nccn3c2=O)cc1
Inhibition (Klebsiella pneumoniae): 5.73% | Inhibition (Candida albicans): -0.37% | Inhibition (Cryptococcus neoformans): -4.83%

CC(=O)c1ccc(NC(=O)Cn2nc3c(Sc4ccc(C)cc4C)nccn3c2=O)cc1
Inhibition (Klebsiella pneumoniae): -3.02% | Inhibition (Candida albicans): 1.94% | Inhibition (Cryptococcus neoformans): -20.51%

COc1ccc(N2CCN(C(=O)Cn3nc4c(Oc5ccc(C)cc5)nccn4c3=O)CC2)cc1
Inhibition (Klebsiella pneumoniae): 7.21% | Inhibition (Candida albicans): 1.27% | Inhibition (Cryptococcus neoformans): -9.68%

Cc1ccc(Sc2ccc3nn(CC(=O)Nc4cccc(Cl)c4)c(=O)n3n2)cc1
Inhibition (Klebsiella pneumoniae): -1.6% | Inhibition (Candida albicans): 23.7% | Inhibition (Cryptococcus neoformans): -8.64%

Cc1ccc(C)c(NC(=O)Cn2nc3c(N4CCCC(C)C4)nccn3c2=O)c1 (stereo not given)
Inhibition (Klebsiella pneumoniae): 3.52% | Inhibition (Candida albicans): 2.37% | Inhibition (Cryptococcus neoformans): -8.1%

Cc1cc2nn(CC(=O)N3CCOCC3)c(=O)n2c(Nc2ccc(C)c(F)c2)n1
Inhibition (Klebsiella pneumoniae): 15.3% | Inhibition (Candida albicans): 1.38% | Inhibition (Cryptococcus neoformans): -5.57%

O=c1c2sccc2n2c(SCc3cccc(C(F)(F)F)c3)nnc2n1Cc1cccs1
Inhibition (Klebsiella pneumoniae): 1.3% | Inhibition (Candida albicans): 16.7% | Inhibition (Cryptococcus neoformans): -17.87%

COc1cccc(-n2ccn3c(SCC#N)nnc3c2=O)c1
Inhibition (Klebsiella pneumoniae): 2.74% | Inhibition (Candida albicans): 3.51% | Inhibition (Cryptococcus neoformans): -7.4%

COc1ccccc1-n1ccn2c(SCc3ccc(Cl)cc3)nnc2c1=O
Inhibition (Klebsiella pneumoniae): 8.98% | Inhibition (Candida albicans): 1.6% | Inhibition (Cryptococcus neoformans): -13.63%

Cc1cc(C)cc(NC(=O)Cn2nc3ccc(SCc4ccc(Cl)cc4)nn3c2=O)c1
Inhibition (Klebsiella pneumoniae): -2.52% | Inhibition (Candida albicans): 46.75% | Inhibition (Cryptococcus neoformans): -25.54%

COC(=O)c1cccc(NC(=O)Cn2nc3c(Sc4ccc(C)cc4C)nccn3c2=O)c1
Inhibition (Klebsiella pneumoniae): 13.86% | Inhibition (Candida albicans): -2.57% | Inhibition (Cryptococcus neoformans): -30.13%
